Bioassay records from PubChem.
PfHsp90 yeast 2: growth inhibition of yeast expressing Plasmodium Hsp90. 310,000 compounds, 0.32% hits. S. cerevisiae expressing PfHsp90, BacTiter-Glo ATP, 48 h; yeast lacking PDR1 and PDR3 efflux regulators. inhibition, % at 9.4 µM;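 active = every replicate shows inhibition above about 80%, whatever the replicate mean, limit read from the data; inconclusive = mean inhibition reaches the set limit but some replicate falls short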;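 note: 0% = DMSO neutral controls and 100% = 20 µM radicicol positive controls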
tim23-1 inh: tim23-1 yeast growth inhibition; S. cerevisiae tim23-1 growth, BacTiter-Glo luminescence, 24 h; inhibition, % at 20 µM; 330,000 compounds, 1.3% hits;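 active = growth inhibition of the mutant yeast at or above 50%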;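 note: temperature-sensitive mutant grown at 25 °C; plate controls were DMSO-treated mutant yeast for no effect and medium wells lacking yeast for full effect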
TIM10 inh: growth inhibitors of TIM10 yeast strain; S. cerevisiae TIM10 strain growth, BacTiter-Glo luminescence, 24 h; inhibition, % at 10 µM; 330,000 compounds, 1.4% hits;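 active = inhibition of 40% or more at the single tested concentration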;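 note: wild-type TIM10 isogenic control strain grown at permissive 25 °C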
SKKanGAS inh: blocks kanamycin growth of S. pyogenes SKKanGAS strain; inhibition, % at 7.5 µM; 300,000 compounds, 1.3% hits; BacTiter-Glo, 6 h;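 active = mean replicate score, as percent of positive control median, at least 50; inconclusive = mean below 50 but one replicate at or above 50; inactive = mean and every replicate below 50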;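 note: strain carries kanamycin resistance gene driven by streptokinase promoter and grows in 40 µg/ml kanamycin; loss of luminescence reflects streptokinase promoter inhibition or plain growth inhibition; 0% = median of DMSO wells and 100% = positive control at its reference dose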
tim10-1 inh: tim10-1 yeast growth inhibition; 330,000 compounds, 2.2% hits; AID 463190; S. cerevisiae tim10-1 ts strain growth, BacTiter-Glo, 24 h; inhibition, % at 20 µM;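 active = inhibition of at least 40%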;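 note: mutant grown at 25 °C; 0% = DMSO wells with yeast and 100% = wells holding no yeast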
tim10-1 conf: confirmation of tim10-1 mutant yeast growth inhibitors; shares compounds with tim10-1 inh; S. cerevisiae tim10-1 ts strain growth, BacTiter-Glo, 24 h; inhibition, % at 20 µM; 7,400 compounds, 56% hits;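 active = inhibition of yeast growth at or above a set limit in either of two repeat tests at 20 µM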;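 note: tim10-1 mutant grown at permissive 25 °C to find synthetic lethal compounds; 0% = DMSO yeast wells and 100% = medium wells without yeast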
tim10 confirm: TIM10 yeast growth inhibition, confirmed. shares compounds with TIM10 inh. S. cerevisiae tim10 strain growth, BacTiter-Glo luminescence, 24 h. inhibition, % at 10 µM. 4,600 compounds, 63% hits. AID 463215;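 active = inhibition of yeast growth at or above a set limit in either of two replicates at 10 µM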;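 note: this counterscreen used the strain with wild-type TIM10; 0% = yeast with DMSO and 100% = medium wells lacking yeast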
tim23-1 confirm: confirmation of tim23-1 mutant yeast growth inhibitors | shares compounds with tim23-1 inh | S. cerevisiae tim23-1 growth, BacTiter-Glo luminescence, 24 h | inhibition, % at 20 µM | 4,400 compounds, 83% hits;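 active = inhibition above about 39% in either of two replicate wells at 20 µM, limit read from the data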;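 note: temperature-sensitive tim23-1 mutant grown at 25 °C; 0% = DMSO wells with yeast and 100% = medium wells without yeast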
Active calls of the source: *. Compounds with a hit are over-represented: about 4.4% of the library has one in this group of screens.

What do the screens show for `COc1ccc(Nc2nc(-c3ccccc3O)nc3ccccc23)cc1`?
PfHsp90 yeast 2: -34.8; tim23-1 inh: 51.1*; TIM10 inh: 32.6; SKKanGAS inh: 21.5; tim10-1 inh: 45.7*; tim10-1 conf: 35.7*; tim23-1 confirm: 58.7*

What do the screens show for `N/C(=N\OC(=O)c1ccc(Cl)cc1)c1ccn[nH]1`?
PfHsp90 yeast 2: -3.2; tim23-1 inh: 31.4; TIM10 inh: 31.5; SKKanGAS inh: -0.7; tim10-1 inh: 20.8

How did Cn1nnnc1SCc1cc(=O)n2ccsc2n1 do in these assays?
PfHsp90 yeast 2: 3.5; tim23-1 inh: -7.5; TIM10 inh: 1.7; SKKanGAS inh: 13.7; tim10-1 inh: -11.3

How did O=C(NC1CCN(Cc2ccccc2)CC1)c1cccc(S(=O)(=O)Nc2ccc(SC(F)F)cc2)c1 do in these assays?
PfHsp90 yeast 2: -10.7; tim23-1 inh: 2.2; TIM10 inh: 2.3; tim10-1 inh: -7.3

How did Cc1ccc(C)c(Cn2nnc3c(=O)[nH]c(C4CCCN(C(=O)c5cccs5)C4)nc32)c1 (stereo unspecified) do in these assays?
PfHsp90 yeast 2: -6.5; tim23-1 inh: 12.7; TIM10 inh: -12.4; SKKanGAS inh: 6.5; tim10-1 inh: 3.8

How did CCOC(=O)N1CCN(c2nnc(-c3ccc(C)cc3)c3ccccc23)CC1 do in these assays?
PfHsp90 yeast 2: 8.3; tim23-1 inh: 61.1*; TIM10 inh: 26.5; SKKanGAS inh: 10.8; tim10-1 inh: 52.1*; tim10-1 conf: 34.2*; tim23-1 confirm: 48.5*

What do the screens show for `CCOC(=O)N1C(=O)NC(=O)C1c1ccc(OC)cc1` (stereo unspecified)?
PfHsp90 yeast 2: -5.9

Results for Cc1cccc(/C(N)=N/OC(=O)c2ccc3c(c2)OCO3)c1 ?
PfHsp90 yeast 2: 19.8; tim23-1 inh: 87.6*; TIM10 inh: 82.6*; SKKanGAS inh: -2.1; tim10-1 inh: 74.6*; tim10-1 conf: 65.8*; tim10 confirm: -5.8; tim23-1 confirm: 85.1*

Results for CC(NC(=O)COC(=O)c1cc(S(=O)(=O)N2CCOCC2)ccc1F)c1ccccc1 (stereo unspecified) ?
PfHsp90 yeast 2: -24.1; tim23-1 inh: 3.6; TIM10 inh: -5.0; tim10-1 inh: -2.0

What do the screens show for `Oc1ccccc1-c1cc(-c2ccccc2Cl)[nH]n1`?
tim23-1 inh: 75.6*; TIM10 inh: 63.7*; tim10-1 inh: 73.4*; tim10-1 conf: 53.5*; tim10 confirm: 57.5*; tim23-1 confirm: 12.5

Results for N/C(=N\OC(=O)CC1CCCCC1)c1ccc(Br)cc1 ?
PfHsp90 yeast 2: 18.0; tim23-1 inh: 12.7; TIM10 inh: 19.4; SKKanGAS inh: 0.4; tim10-1 inh: 32.6

Results for Cc1cccc(-n2cc(-c3ccccc3)[nH]c2=S)c1 ?
PfHsp90 yeast 2: -6.6; tim23-1 inh: 51.1*; TIM10 inh: 19.9; SKKanGAS inh: -6.3; tim10-1 inh: 46.0*; tim10-1 conf: 17.8; tim23-1 confirm: 49.2*

Results for CN1CCN(C(=O)c2ccc(CSc3ccc(Cl)cc3)cc2)CC1 ?
PfHsp90 yeast 2: -8.3; tim23-1 inh: 8.2; TIM10 inh: 7.9; SKKanGAS inh: 4.0; tim10-1 inh: 10.0

Results for Cc1c(Cl)cccc1N=Cc1ccc([N+](=O)[O-])s1 ?
PfHsp90 yeast 2: 112.2*; tim23-1 inh: 64.9*; TIM10 inh: 83.5*; SKKanGAS inh: -6.1; tim10-1 inh: 67.3*; tim10-1 conf: 61.1*; tim10 confirm: 65.3*; tim23-1 confirm: 76.0*

How did CC(C)N1C(=O)/C(=C/c2nc3ccccc3c(=O)n2-c2ccccc2)c2ccccc21 do in these assays?
PfHsp90 yeast 2: -25.0; tim23-1 inh: 59.7*; TIM10 inh: 47.3*; SKKanGAS inh: 3.5; tim10-1 inh: 46.0*; tim10-1 conf: 40.0*; tim10 confirm: 44.0*; tim23-1 confirm: 57.5*

Results for COc1cc(CN2CCCCCC2)cc(OC)c1OC ?
PfHsp90 yeast 2: 12.1; tim23-1 inh: -3.8; TIM10 inh: 1.4; SKKanGAS inh: 2.9; tim10-1 inh: -10.4

Results for CCn1c(O)c(C2=c3ccccc3=NC2=O)c2cc(Br)ccc21 ?
tim23-1 inh: 74.6*; TIM10 inh: 60.4*; SKKanGAS inh: 34.6; tim10-1 inh: 61.1*; tim10-1 conf: 51.4*; tim10 confirm: 68.1*; tim23-1 confirm: 69.3*

Results for Cc1cccc(N2CCN(S(=O)(=O)c3ccc4c(c3)NC(=O)C(C)S4)CC2)c1C (stereo unspecified) ?
PfHsp90 yeast 2: -51.7; tim23-1 inh: 54.7*; TIM10 inh: 9.8; SKKanGAS inh: 19.9; tim10-1 inh: 50.4*; tim10-1 conf: 21.3; tim23-1 confirm: 34.0

Results for CCCn1nc(C(=O)Nc2cccc(S(=O)(=O)N(C)c3ccccc3)c2)c2ccccc2c1=O ?
PfHsp90 yeast 2: -2.6; tim23-1 inh: 13.4; TIM10 inh: 15.3; tim10-1 inh: 11.8

What do the screens show for `CCC(=O)NC(=S)Nc1cccc(NC(=O)c2ccccc2C)c1`?
PfHsp90 yeast 2: 3.7; tim23-1 inh: 35.9; TIM10 inh: 8.8; SKKanGAS inh: -1.0; tim10-1 inh: 39.2

What do the screens show for `CCc1nonc1NC(=O)c1oc2c(C)c(C)ccc2c1C`?
PfHsp90 yeast 2: 26.3; tim23-1 inh: 11.1; TIM10 inh: 9.4; SKKanGAS inh: -6.4; tim10-1 inh: 24.0

What do the screens show for `CN(C)/C=C/C(=O)c1ccc(C(F)(F)F)cc1F`?
PfHsp90 yeast 2: -1.8; tim23-1 inh: 4.6; TIM10 inh: -10.0; SKKanGAS inh: -5.7; tim10-1 inh: 2.6

Results for CCOC(=O)c1c2c(c(=S)n(-c3ccccc3)c1N)CCC2 ?
PfHsp90 yeast 2: -0.2; tim23-1 inh: 58.2*; TIM10 inh: -0.4; SKKanGAS inh: 4.6; tim10-1 inh: 54.0*; tim10-1 conf: 37.0*; tim23-1 confirm: 66.8*

How did C[C@@H]1[C@H](O)C[C@@]23COC(=O)C2=CCCC3[C@@]1(C)CCC1COC(=O)C1 (stereo partly specified) do in these assays?
PfHsp90 yeast 2: 15.2; tim23-1 inh: -5.0; TIM10 inh: 1.7; tim10-1 inh: -21.6

What do the screens show for `Cc1sc(NC(=O)c2ccco2)c(C(Nc2ccccn2)c2ccccc2)c1C` (stereo unspecified)?
PfHsp90 yeast 2: -13.6; tim23-1 inh: 32.7; TIM10 inh: 24.9; SKKanGAS inh: -15.5; tim10-1 inh: 40.0; tim10-1 conf: 24.9

Results for Cc1ccc(/C=C2/C(=O)ON=C2c2ccccc2)o1 ?
PfHsp90 yeast 2: -10.1; tim23-1 inh: 74.4*; TIM10 inh: 19.4; SKKanGAS inh: -3.2; tim10-1 inh: 51.6*; tim10-1 conf: 40.0*; tim23-1 confirm: 75.6*
